ROMK primary – modulators of human ROMK potassium channel; P48048; B-score at 10 µM; 130,000 compounds, 2% hits; AID 1918; Tet-inducible ROMK, thallium flux fluorescence; actives lie on both sides;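 active = signal ratio slope over the read window, or its plate-corrected B-score, at least 3 SD from the plate mean, either direction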;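 also: B-score of the F/F0 ratio slope over 7 to 12 s after thallium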
S1P4 antagonist – antagonists of human S1P4 receptor; O95977; S1P4-expressing cells, antagonist mode, reporter read-out; AID 1510; inhibition, % at 4.98 µM; 220,000 compounds, 0.26% hits; in the data active = inhibition above about 29%;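 also: 0% = wells stimulated with agonist and 100% = vehicle wells without agonist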
Target sequence (O95977 whole entry, looked up): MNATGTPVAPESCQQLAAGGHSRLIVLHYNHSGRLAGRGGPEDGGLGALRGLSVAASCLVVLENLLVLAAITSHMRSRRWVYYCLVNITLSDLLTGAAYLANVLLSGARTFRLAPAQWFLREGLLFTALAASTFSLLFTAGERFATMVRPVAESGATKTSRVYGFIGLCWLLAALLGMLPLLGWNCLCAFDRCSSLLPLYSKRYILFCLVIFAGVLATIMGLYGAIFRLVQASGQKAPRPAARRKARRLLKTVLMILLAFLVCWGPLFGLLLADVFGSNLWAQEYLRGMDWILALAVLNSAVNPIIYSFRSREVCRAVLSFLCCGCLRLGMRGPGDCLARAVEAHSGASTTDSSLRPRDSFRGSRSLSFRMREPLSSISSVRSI
RAM network inh – yeast RAM network inhibition | inhibition, % at 50 µM | 190,000 compounds, 1.8% hits | S. cerevisiae dse1pr::URA3 reporter, 5-FOA growth OD615, 2 d; analog-sensitive cbk1-as2 kinase mutant strain | AID 868;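 active = inhibition above a set limit, 3 SD over mean compound inhibition, cut at about 8.4% in these data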;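 also: 0% = DMSO-only wells with no growth and 100% = 10 µM 1-NA-PP1 full growth; inhibition rescues growth on 5-FOA so higher OD means more RAM inhibition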
S1P3 antag – S1P3 (human) receptor antagonism | CHO S1P3 NFAT-BLA reporter, FRET fluorescence, antagonist mode | inhibition, % at 4.98 µM | 170,000 compounds, 0.27% hits;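 active = inhibition above the plate cutoff, the mean inhibition of test wells on that plate plus 3 SD, cut at about 28% in these data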;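 also: cells challenged with S1P at its EC80 of 0.8 µM; blue over green emission ratio from cleaved BLA substrate after 4 h stimulation; 0% = S1P-stimulated wells and 100% = unstimulated DMSO-only wells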
Target sequence (Q99500 whole entry, looked up): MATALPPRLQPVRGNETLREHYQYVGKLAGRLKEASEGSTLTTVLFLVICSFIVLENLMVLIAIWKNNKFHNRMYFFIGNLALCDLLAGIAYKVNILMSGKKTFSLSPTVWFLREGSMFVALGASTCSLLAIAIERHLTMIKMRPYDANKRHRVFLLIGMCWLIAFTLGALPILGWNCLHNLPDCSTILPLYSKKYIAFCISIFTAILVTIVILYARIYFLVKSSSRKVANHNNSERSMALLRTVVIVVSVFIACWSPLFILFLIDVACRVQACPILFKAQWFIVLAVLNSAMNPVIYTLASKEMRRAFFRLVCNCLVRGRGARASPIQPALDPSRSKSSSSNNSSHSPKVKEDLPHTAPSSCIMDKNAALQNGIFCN
KCC2 mod – modulates chloride dependent transport by human KCC2 | Q9H2X9 | KCC2 cells, thallium flux FluoZin-2 fluorescence | B-score of Tl+ flux slope (higher = more flux/activation; lower = inhibition) at 10 µM | 190,000 compounds, 2.2% hits | AID 1456;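 active = thallium flux slope and its plate-corrected score both differing from the plate sample mean at a set confidence after two filtering rounds, in either direction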;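 also: slope of fluorescence scaled to starting intensity during 10 to 20 s after thallium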
S1P4 agonist – human S1P4 receptor agonism. O95977. S1P4-expressing cell line, agonist reporter assay. activation, % at 4.98 µM. 220,000 compounds, 0.35% hits; in the data active = activation above about 11%;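 also: 0% = DMSO vehicle and 100% = reference agonist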
KCC2 secondary – confirmation of human KCC2 transport modulators. 3,700 compounds, 15% hits. AID 1713. normalised thallium flux (F/F0 slope) at 10 µM. HEK293-KCC2, thallium flux, FluoZin2 fluorescence; hits give high values. shares compounds with KCC2 mod;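 active = thallium flux slope above the same plate's solvent-only control mean plus 3 SD; inconclusive = the two replicate wells disagree; inactive = no significant difference from solvent-only control wells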
KCC2 bumet counter – thallium flux despite bumetanide block in KCC2 cells, secondary assay 3; shares compounds with KCC2 mod; HEK293-KCC2 + bumetanide/ouabain, thallium flux FluoZin2; hits give high values; normalized thallium flux at 10 µM; 3,700 compounds, 49% hits; AID 1714;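 active = thallium entry rate above the same plate's blocked-transporter control wells by more than 3 SD; inconclusive = the two repeat wells disagree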;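 also: raw slope of fluorescence over initial fluorescence between 10 and 20 s after thallium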
KCC2 secondary2 – confirmation of human KCC2 transport modulators; shares compounds with KCC2 mod; 3,700 compounds, 23% hits; normalized thallium flux at 10 µM; HEK293-KCC2, thallium flux FluoZin2 fluorescence; actives lie on both sides; F/F0 rise rate, 10–20 s post-thallium;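 active = thallium flux slope more than 3 SD above or below the plate's solvent-only control mean, mostly below; inconclusive = the two repeat wells disagreed; inactive = no significant shift from solvent-only controls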;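 also: raw slope with 0.1% DMSO as baseline and bumetanide as block control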
HEK293 Tl flux – acts in parental HEK cells, KCC2 counter-screen | 3,700 compounds, 46% hits | shares compounds with KCC2 mod | thallium flux rate (normalised fluorescence) at 10 µM | HEK293 parental cells, thallium flux FluoZin2, ouabain; baseline-ratio fluorescence slope, 10–20 s after thallium | AID 1716;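 active = thallium flux rate significantly above the same plate's solvent-only control wells, beyond their mean plus 3 SD; inconclusive = the two replicate wells gave conflicting results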
KCC2 retest ouab – modulates human KCC2 on retest with ouabain; shares compounds with KCC2 mod; HEK293-KCC2, thallium flux FluoZin2 fluorescence; bidirectional: low = inhibitor, high = activator; raw Tl+ flux slope (below DMSO = inhibition, above = activation) at 10 µM; 3,700 compounds, 48% hits; AID 1717;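 active = thallium flux slope beyond 3 SD from same-plate DMSO control mean in most replicates, usually higher, sometimes lower; inconclusive = repeat tests gave conflicting results; inactive = no significant difference from controls in most replicates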;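 also: slope of initial-normalized fluorescence between seconds 10 and 20 after thallium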
HEK counter2 – counter-screen for KCC2 modulators: effect in parental HEK293 cells. shares compounds with KCC2 mod. thallium flux FluoZin-2 fluorescence slope. thallium flux slope at 10 µM. 3,700 compounds, 33% hits. AID 1718;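 active = thallium flux slope above the same plate's solvent-control mean plus 3 SD in both duplicate wells; inconclusive = duplicate wells that disagreed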;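 also: run without ouabain in cells lacking the KCC2 cotransporter; slope of fluorescence scaled to its starting value between 10 and 20 s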
Active calls of the source: *; ? = inconclusive; / = no result given. An excerpt weighted towards active compounds, which were near 5.1% of everything screened.

SMILES	ROMK primary	S1P4 antagonist	RAM network inh	S1P3 antag	KCC2 mod	S1P4 agonist	KCC2 secondary	KCC2 bumet counter	KCC2 secondary2	HEK293 Tl flux	KCC2 retest ouab	HEK counter2
CCC1=C(OC(=O)N(CC)CC)N2C(=O)OC(=NCCc3c[nH]c4ccccc34)[C@]2(Cc2ccccc2)[C@H]2C1=CC[C@H]1C(=O)N(C)C(=O)[C@H]12	/	/	/	/	-1.4	/	/	/	/	/	/	/
O=C(Cn1ccc2ccccc2c1=O)NCCC(=O)N1CCN(c2cccc(Cl)c2)CC1	0.11	-9	9.7*	/	-2.8*	0	0.0073	0.0066	0.034	0.0073	?	0.011
COc1ccc(N2CCN(C(CNC(=O)OCc3ccccc3)c3ccco3)CC2)cc1 (stereo unspecified)	/	-18	2	13	-2.4	-1	/	/	/	/	/	/
CCOC(=O)c1c(-c2ccc(C)o2)csc1NC(=S)NC(=O)N(C)C	-0.47	-12	4	/	/	0	/	/	/	/	/	/
O=C(CSCc1ccc(F)cc1)N1CCN(c2ccc(F)cc2)CC1	/	-20	-1	/	-3.6*	-1	0.0063	?	0.032	0.0037	0.017*	0.011
NC(=O)c1ccc(NC(=O)c2cccc3c2OCCCO3)cc1	/	6	/	-5	/	0	/	/	/	/	/	/
CCCNC(=O)c1ccc(Cl)cc1Cl	/	9	/	5	-0.064	1	/	/	/	/	/	/
S=c1[nH]nc(-c2ccc(Br)cc2)n1Cc1ccco1	-0.36	-13	4	13	/	-1	0.0065	0.016*	0.029	0.015*	?	0.014*
CCOC(=O)c1c(C)c(C(=O)NCc2ccccn2)c(C)n1CC	/	-12	1	1	8.3*	1	0.0062	0.0047	0.032	0.0071	0.019	0.011
O=C(CSc1nnc(Cc2ccccc2)o1)N1CCCc2ccccc21	-0.61	-12	0	19	-6.1*	-1	0.0056	0.0038	0.021*	0.0068	0.012*	?
COCCN1C(=O)N[C@@H](CCc2ccccc2)C(C(C)=O)=C1C	0.46	-17	0	-4	6*	1	0.0066	0.0047	0.025*	0.0074	0.018	0.01
NS(=O)(=O)c1ccc(NC(=S)NC2CCCCC2)cc1	-0.76	-10	0	-1	3.4	2	/	/	/	/	/	/
CCc1nnc(NC(=O)CSc2nnc(-c3cccnc3)n2C)s1	/	8	1	-22	-0.099	0	/	/	/	/	/	/
Cc1ccc(C)c(NC(=O)CN(C)C(=O)COc2ncnc3sccc23)c1	1.1	-18	1	4	0.14	1	/	/	/	/	/	/
Cc1ccc(/C=N/n2c(-c3ccc(Cl)cc3)n[nH]c2=S)o1	0.67	10	/	16	7.9*	-2	0.016*	0.035*	0.038	0.011*	0.026	?
O=C(CCSCCc1ccccn1)Nc1ccc(Cc2ccncc2)cc1	-0.93	0	-1	5	-3.4*	0	0.0069	0.0044	?	0.0073	0.018	0.011
CCc1ccc(NC(=O)c2ccc3c(=O)n4c(nc3c2)CCCCC4)cc1	/	8	/	-1	-1.4	0	/	/	/	/	/	/
CCOc1ccc(N=c2oc3cc(O)ccc3cc2C(=O)NCC2CCCO2)cc1 (stereo unspecified)	/	-10	4	/	1.1	5	/	/	/	/	/	/
O=C(COc1ccccc1)Nc1cccc2nsnc12	/	-3	1	18	-0.91	1	/	/	/	/	/	/
O=C1CC(NCc2ccncc2)C(=O)N1c1ccc(Cl)cc1 (stereo unspecified)	0.53	8	3	/	0.54	-1	/	/	/	/	/	/
COc1ccc(N2CCN(C(=O)CCc3ccc(S(=O)(=O)NC(C)(C)C)cc3)CC2)cc1	/	-7	/	9	-0.11	1	/	/	/	/	/	/
O=C(NC(=S)NCC1CCCO1)c1ccc(Br)o1 (stereo unspecified)	-0.46	-10	-1	-11	51*	-1	0.0081	0.049*	0.045*	0.037*	0.043*	0.032*
Cc1ccc2c(c1)C1(C)C(C(C)(C)N2C=O)C1(Cl)Cl (stereo unspecified)	/	-2	/	-2	-1.6	0	/	/	/	/	/	/
FC(F)(F)c1ccc2c(c1)[nH]c(=S)n2C1CC1	1.3	-9	0	-10	62*	0	0.03*	0.17*	0.045*	0.069*	0.11*	0.027*
Cc1cc2c(cc1C)NC(c1nc3ccccc3[nH]1)C1=C(CC(C)(C)CC1=O)N2 (stereo unspecified)	/	-9	0	/	-3.8*	1	0.01	0.0052	0.036	0.004	0.02	0.011
SMILES	ROMK primary	S1P4 antagonist	RAM network inh	S1P3 antag	KCC2 mod	S1P4 agonist	KCC2 secondary	KCC2 bumet counter	KCC2 secondary2	HEK293 Tl flux	KCC2 retest ouab	HEK counter2
O=C(N/N=C/c1ccc([N+](=O)[O-])o1)c1sc2ccccc2c1Cl	/	-7	/	14	17*	0	0.018*	0.1*	0.033	0.019*	0.054*	0.012*
Cc1cccc(NC(=S)N/N=C/c2ccc3c(c2)OCO3)c1	0.0078	-7	3	8	10*	2	0.011	0.015*	0.034	0.028*	0.027*	?
Cc1ccc(C)c(Nc2c([N+](=O)[O-])cc(C(=O)N3CC(=O)Nc4ccccc43)cc2[N+](=O)[O-])c1	1.2	5	5	/	-0.6	0	/	/	/	/	/	/
COc1ccc(C(=O)/C=C/c2cn(CC(O)CN3CCOCC3)c3ccccc23)cc1 (stereo unspecified)	-0.81	1	-1	-14	0.045	4	/	/	/	/	/	/
N#Cc1nc(-c2ccco2)oc1N1CCN(c2ccccc2)CC1	0.6	-1	6	1	/	0	/	/	/	/	/	/
O=C(/C=C/c1ccco1)N(Cc1ccc(Cl)cc1)C1CCS(=O)(=O)C1 (stereo unspecified)	0.15	3	/	1	-0.12	-1	/	/	/	/	/	/
COc1cc2ccccc2cc1C(=O)NCC(c1cccs1)N(C)C (stereo unspecified)	-3.1	13	3	2	-3	-2	/	/	/	/	/	/
CCOC(=O)C1=C(C)Nc2nnnn2C1c1cccnc1 (stereo unspecified)	/	-4	3	/	/	0	0.0066	0.004	0.028	0.0074	0.018	0.01
Cc1ccc(-c2cc(-c3n[nH]c(=S)n3C)c3ccccc3n2)cc1	0.41	9	1	0	11*	0	0.0092	0.044*	0.031	0.012*	?	?
COc1cc(C)c(C)cc1S(=O)(=O)N1CCN(Cc2ccccc2)CC1	-1.3	5	0	-29	/	1	0.0054	0.005	0.025*	0.0067	?	0.011

Compound activity deposited in PubChem by several laboratories.
